Results filed as inconclusive are left out. A call without a number means that no potency is given here. The source made the active and inactive calls. Calls follow the shape of the dose curve; as a rule, active = well fitted activation curve with a large enough effect in the repeat runs; inconclusive = weak or mixed curves; inactive = flat fitted curve, though single readings scatter.
Potency is read from the fitted curve at half-maximal effect.

This test is described as follows: qHTS assay for small molecule agonists of the antioxidant response element (ARE) signaling pathway measured by Nrf2-dependant transcriptional activity (AID 720636). The following applies: ARE-luc HepG2, Nrf2 luciferase reporter, 16 h; series mostly up to 92.4 µM. From the text: National Center for Advancing Translational Sciences [NCATS] NIH Chemical Genomics Center [NCGC] U.S. Environmental Protection Agency [EPA] National Institutes of Environmental Health Sciences [NIEHS] National Toxicology Program [NTP] Assay Overview: The antioxidant response element (ARE) signaling pathway plays an important role in the cellular anti-oxidant defense. Exposure to stressors which are exogenous like ionizing radiations, chemicals, U-V light, and endogenous like cell signaling, metabolic processes or inflammation, reactive oxygen species (ROS), can induce oxidative stress in the cells. Oxidative stress has been implicated in the pathogenesis of a variety of diseases ranging from cancer to neurodegeneration. ARE-luc HepG2 cell line (Simmons et al., Current Chemical Genomics, 5:1-12, 2011) has been used for identifying the chemicals that induce oxidative stress. The cell line has an Nrf2-responsive luciferase reporter gene that has been engineered to measure Nrf2-dependant transcriptional activity.
Assay Protocol Summary: For measuring ARE induction; 2,000 ARE-luc HepG2 cells in 5 uL of assay medium containing 1% dialyzed FBS per well were dispensed into white wall/solid bottom 1536-well plates using a Flying Reagent Dispenser (FRD) (Aurora Discovery). The assay plates were incubated for 6 hr at 37 C to allow cell attachment to the well bottom, followed by the transfer of 23 nL compound or DMSO vehicle by a pin tool (Kalypsys). The plates were incubated for 16 hr at 37 C and 5% CO2, followed by the addition of 5 uL of ONE-GloTM luciferase reagent (Promega) into each well using FRD. After 30 min room temperature incubation, plates were read on a ViewLux plate reader (PerkinElmer).
As to `CC1(C)CC(N)CC(C)(CN)C1` (stereo not given), the Potency result is “inactive”. Consider `CN(C)Cc1cc(CN(C)C)c(O)c(CN(C)C)c1`, for which the Potency entry was “inactive”. Turning to `CCCCCCCCCCO`, the Potency result is “inactive”. On to `O=C(O)c1cccc(C(=O)O)c1`, for which the Potency entry is “inactive”. With `Nc1cc(Cl)c(O)c(Cl)c1`, the Potency was 68.6 µM (active).

In the case of `CCCCCCCCCCCCCCCCCCN`, the Potency result is “inactive”. With `CCN(Cc1c(F)cccc1Cl)c1c([N+](=O)[O-])cc(C(F)(F)F)cc1[N+](=O)[O-]`, the Potency result was “inactive”.

Turning to `c1cc2ccc3ccc4ccc5cccc6c(c1)c2c3c4c56`, the Potency entry is “inactive”. `Clc1nc(Cl)c(Cl)c(Cl)c1Cl`: the Potency entry is “inactive”.

As for `CCCCN(CCCC)CCCC`, the Potency result was “inactive”.

As for `O=C(Cl)c1cc(Cl)cc(Cl)c1`, the Potency result is “inactive”. `CCCCCCCCCCCC[N+](C)(C)C`: the Potency entry is “inactive”. Take `CCCCCCCCCCCC(=O)N(C)CC(=O)O`: the Potency result is “inactive”. Regarding `O=C(Cl)c1cccc(C(=O)Cl)c1`, the Potency result was “inactive”. Turning to `CCCCC(CC)COC(C)=O` (stereo not given), the Potency result was “inactive”. Next, `Oc1ccc(Nc2ccccc2)cc1`: “inactive”.

Take `CCCCCCCCC(=O)O`: the Potency result was “inactive”. Take `CCCC[O][Al]([O]CCCC)[O]CCCC`: the Potency result was “inactive”. In the case of `CC(=O)/C=C/C1C(C)=CCCC1(C)C` (stereo not given), the Potency entry is “inactive”. On to `CCCCCCCCCCCCCCCCCC(N)=O`, for which the Potency result was “inactive”. Take `CC(C)(C)c1cccc(C(C)(C)C)c1O`: the Potency result was “inactive”.

With `CCC/C(=N\OCC)C1=C(O)CC(O)(CC(C)S(=O)(=O)CC)CC1=O` (stereo not given), the Potency result is “inactive”. With `O=C(c1ccc(Cl)cc1)c1ccc(Cl)cc1`, the Potency result is “inactive”. On to `CC(C)Nc1nc(N)nc(Cl)n1`, for which the Potency result is “inactive”.

In the case of `CC[C@H]1O[C@]2(CC[C@@H]1C)C[C@@H]1C[C@@H](C/C=C(\C)C[C@@H](C)/C=C/C=C3CO[C@@H]4[C@H](O)C(C)=C[C@@H](C(=O)O1)[C@]34O)O2`, the Potency entry was “inactive”. For `C=CCOC(=O)CC(C)C`, the Potency result is “inactive”. As for `CCCCCCCCCCCCCCCC`, the Potency entry is “inactive”. Regarding `CCOCCOCCOC(C)=O`, the Potency entry was “inactive”. Consider `CCCCC/C=C\C/C=C\CCCCCCCC(=O)OC`, for which the Potency entry is “inactive”. Consider `O=C(O)C(c1ccc(Cl)cc1)c1ccc(Cl)cc1`, for which the Potency result was “inactive”.

As to `CCCN(CCC)c1c([N+](=O)[O-])cc(C(F)(F)F)c(N)c1[N+](=O)[O-]`, the Potency entry is “inactive”.

Consider `OC1CCC(C2CCCCC2)CC1` (stereo not given), for which the Potency entry was “inactive”. Turning to `CCCCCCCCCC[N+](C)(C)Cc1ccccc1`, the Potency result is “inactive”. Next, `C=CC(=O)NC(C)(C)CS(=O)(=O)O`: “inactive”; `c1ccc2c(c1)Cc1ccccc1-2`: “inactive”. As for `CCc1c(C(=O)O)c(=O)cnn1-c1ccc(Cl)cc1`, the Potency entry is “inactive”. `Cn1c(=O)[nH]c(=O)n(C2CCCCC2)c1=O`: the Potency result is “inactive”.

Regarding `FC(F)(F)c1ccc(Cl)c(Cl)c1`, the Potency entry is “inactive”. Turning to `CC(=O)CC(=O)Nc1ccccc1C`, the Potency entry was “inactive”. Turning to `CCOCCOCCOCC`, the Potency entry was “inactive”.

The values above are taken from PubChem BioAssay (NCATS).
